Here are results for 39 compounds from PubChem BioAssay AID720535 (National Center for Advancing Translational Sciences (NCATS), 2013).

Hit rate of the full screen: of about 1,600 compounds, about 420 (26%) were called active. About 40% were inconclusive and are not listed. Calls follow the shape of the dose curve; as a rule, active = well fitted inhibition curve with a large enough effect; inconclusive = small, poorly fitted or top-dose-only effect; inactive = flat fitted curve, though single readings scatter. The entries come from a sample that favours actives as a whole. Where a call stands in place of a potency, no number is given.
Potency is read from the fitted curve at half-maximal effect.

A short description of the assay: qHTS for Inhibitors of TGF-b: Cytotox Counterscreen for Cherry Picks. Also: nearly all actives have a fitted effect of over 70% in size. The following applies: HepG2 CAGA-GFP viability, ATP luminescence, 18 h, cells stimulated with TGF-beta, 500 pg/mL; series mostly up to 46.1 µM. An excerpt:
TGF-b is a main component in the TGF-b signaling pathway which plays diverse roles in cellular and development pathways. TGF-b is mediated by transcription factors called "Smads". Although the Smad-dependent pathway is the primary canonical TGF-b signaling mode, TGF-b1 can also activate alternative signaling pathways, including those involving MAPK (ERK, JNK and p38). This interaction may mediate or enhance Smad-dependent responses, or can exert Smad-independent effects. The complexity of this signaling cascade allows the TGF-b superfamily to perform unique, overlapping or redundant functions. We believe that targeting the TGF-beta pathway at the Smad-transcription factor level may eliminate the consequences of disrupting the entire pathway and offer specificity without affecting other signaling pathways. Smad3 is the primary transducer of TGF-b's signals and Smad3 regulates many functions attributed to TGF-b signaling. We hypothesize that Smad3 inhibitors will selectively eliminate Smad3-specific TGF-beta signals without undesired off-target effects. We aim to identify Smad3-small molecule antagonists using a quantitative high throughput screening (qHTS) approach. A high-throughput assay was developed to screen the NIH Molecular Libraries Small Molecule Repository (MLSMR). This is a cell based assay, where TGF-b is tagged with GFP. This is a counterscreen that evaluates the cytotoxicity of the compounds that were identified as hits in the primary cell-based screen (AID 588855). MH087449NIH Chemical Genomics Center [NCGC] NIH Molecular Libraries Probe Centers Network [MLPCN] MLPCN Grant: MH087449 Assay Submitter (PI): Sushil Rane, National Institute of Diabetes and Kidney Diseases
Suspensions of trypsinized HEPG2 CAGA-GFP cells were dispensed into white, tissue culture-treated, solid 1536-well plates at 5uL/well (1000 cells/well final concentration) in DMEM medium supplemented with 1% FBS. Plates were incubated at 37 degrees C for 2 hours, after which 23 nL of compounds or DMSO were delivered to each well using a pin tool. One uL of recombinant TGF-beta in DMEM (1% FBS) was then dispensed (500 pg/mL final concentration), and plates were incubated at 37 degrees C for 18 hours. Two uL of CellTiter Glo (Promega), a luminescence-based viability reagent, was dispensed, followed by a 10 minute room temperature incubation. The plates were then measured on a PerkinElmer ViewLux plate reader for luminescence (clear filter) using a 5 second exposure. The %Activity was determined from the corrected luminescence values. Wells containing media only (no cells) were used to normalize %Activity of identified toxic compounds; media-only wells corresponded to 100%Activity (complete cell-killing), while DMSO-dosed cell controls were used to normalize 0%Activity (no toxicity). Concentration-response curves were fitted to the signals arising from the resulting luminescence. The concentration-effect curves were then classified based on curve quality (r2), response magnitude and degree of measured activity, and compounds were subsequently categorized based on their curve class.
(In general: Quantitative high-throughput screening tests each substance at several concentrations.)
With `COc1cccc(CNc2nc(NCc3ccccc3OC)nc3ccsc23)c1`, the Potency was 16.4 µM (active).
Next, `Cc1ccc(S(=O)(=O)Nc2nc3ccccc3nc2N2CCc3ccccc3C2)cc1`: “inactive”; `Cc1ccc(CN2CC(N3CCC(Cc4ccccc4)CC3)CS2(=O)=O)cc1` (centres undefined): “inactive”; `COc1ccc(C)cc1S(=O)(=O)N1CCN(S(=O)(=O)c2cc(C(=O)O)ccc2C)CC1`: “inactive”.
Next, `COc1cccc2sc(N(CCCN(C)C)C(=O)CCS(=O)(=O)c3ccccc3)nc12`: 13 µM (active); `CN(c1ccccc1)S(=O)(=O)c1ccc(C(=O)N2CCN(c3ccccc3Cl)CC2)cc1`: “inactive”; `O=C(/C(=C/c1cccc(Cl)c1)c1nc2ccccc2[nH]1)c1ccccc1`: 6.51 µM (active).
Next, `CN(C)CCNC(=O)c1ccc(Cl)c2cc3ccccc3nc12`: 2.59 µM (active).
On to `OCCCNc1nccc(-c2cc(Nc3cccc(Cl)c3)ncn2)n1`, for which the Potency was 0.651 µM (active).
Next, `COc1cc(NC(=O)c2ccccc2NS(=O)(=O)c2ccc(Cl)s2)cc(OC)c1`: 8.2 µM (active); `CC(=O)c1cccc(-c2cnc3c(NC=O)cc(-c4ccc(N(C)C)cc4)cn23)c1`: “inactive”.
Next, `O=C(Nc1ccc(Cl)cc1)Nc1nnc(/C=C/c2ccccc2)s1`: “inactive”; `O=C(Nc1nnc(S(=O)(=O)N2CCCCCC2)s1)c1cccc(Br)c1`: 7.31 µM (active); `O=c1[nH]c(CCl)nc2cc(-c3ccc(Cl)cc3)sc12`: 23.1 µM (active).
Next, `CN(C(=O)c1cccc(NC(=O)Cc2cccc([N+](=O)[O-])c2)c1)C1CCCCC1`: “inactive”.
For `CC[C@H]1CN2CCc3cc(OC)c(OC)cc3[C@@H]2C[C@@H]1C[C@H]1NCCc2cc(OC)c(OC)cc21`, the Potency is 3.66 µM (active).
Turning to `Cc1cccc(NC(=O)c2nc(S(=O)(=O)Cc3ccccc3)ncc2Cl)c1`, the Potency is 4.61 µM (active).
Next, `FC(F)(F)c1ccccc1Cc1c(-c2ccccc2)nc2c3ccccc3ccn12`: “inactive”; `Cc1ccnc(NC(=O)C2CCN(S(=O)(=O)c3c(C)c(C)cc(C)c3C)CC2)c1`: 11.6 µM (active); `COc1cc(NC(=O)c2[nH]cnc2C(N)=O)cc(C(=O)Nc2cccc(C(F)(F)F)c2)c1`: 20.6 µM (active).
Next, `Cn1c(=O)n(C)c2cc(S(=O)(=O)N3CCCc4ccccc43)ccc21`: “inactive”; `CC1CCc2c(nc3ncnn3c2Nc2ccc(OC(F)(F)F)cc2)C1` (centres undefined): “inactive”; `Clc1ccc2c(c1)C1=C(C(c3ccncc3)O2)C(c2ccc(Br)cc2)n2ncnc2N1` (centres undefined): “inactive”.
With `Cc1cccc2sc(N(CCCN(C)C)C(=O)CCS(=O)(=O)c3ccccc3)nc12`, the Potency is 18.4 µM (active).
Next, `COC(=O)COc1cccc2c(=O)n(CC(=O)NCc3ccccc3)ccc12`: “inactive”.
Next, `CCCc1cc(-c2n[nH]c(=S)n2CC)c2ccccc2n1`: “inactive”; `Cc1ccc(C)c(S(=O)(=O)N2CCN(CC(=O)Nc3ccc([N+](=O)[O-])cc3)CC2)c1`: “inactive”.
Next, `COc1ccc2nc(N3CCN(C(=O)c4ccc([N+](=O)[O-])o4)CC3)sc2c1`: 23.1 µM (active); `Fc1cc(F)c2nc(Nc3nc4c(F)cccc4s3)sc2c1`: “inactive”; `Cc1cc(C)cc(N(CC(=O)N2CC=C(c3ccccc3)CC2)S(=O)(=O)c2c(C)noc2C)c1`: “inactive”.
On to `COc1cc(CC(=O)Nc2nc(-c3ccc(F)c(F)c3)cs2)cc(OC)c1OC`, for which the Potency was 9.2 µM (active).
Next, `CCOC(=O)C1=C(N)N(c2ccc(C)cc2)C2=C(C(=O)CCC2)C1c1cccs1` (centres undefined): “inactive”; `CN(C)c1nc(=Nc2cccc(Cl)c2)ss1`: “inactive”.
In the case of `COc1ccc(-c2onc(C)c2-c2ccc3c(c2)OCCO3)c(O)c1`, the Potency entry was “inactive”.
Next, `COc1ccc(CC(=O)Nc2ccccc2NC(=O)c2ccco2)cc1OC`: “inactive”; `O=C(NC1=CC(=O)c2ccccc2C1=O)c1ccccc1`: 8.2 µM (active); `Cc1ccc(S(=O)(=O)Nc2ccc3c(c2)C(=O)N([C@H](C)CO)C[C@@H](C)[C@@H](CN(C)C(=O)Nc2cccc4ccccc24)O3)cc1`: “inactive”.
Next, `c1ccc2cc3c(NCCN4CCOCC4)ccnc3cc2c1`: 18.4 µM (active).
As for `Cc1cccc(CS(=O)(=O)c2ncc(Cl)c(C(=O)Nc3ccc(F)cc3)n2)c1`, the Potency was 10.3 µM (active).
